Measurements as given in PubChem BioAssay (NCI).
This is part of a sample that, as a whole, favours compounds with a hit. Of some 79,000 tested, about 15% had one in any assay. The source made the active and inactive calls. No stated cut-off is given here; in the data, active means growth inhibition above about 70%; inactive means the rest.

Tests used:
[1] = NCI Yeast Anticancer Drug Screen. Data for the mec2-1 strain (AID 157); conditions: S. cerevisiae mec2-1 strain, stronger effect = higher value
Summary of the method: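 Yeast mec2-1 mutant treated with compound. Readout: growth inhibition vs vehicle controls.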

[2] = NCI Yeast Anticancer Drug Screen. Data for the rad14 strain (AID 159);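 further: 0% = growth of vehicle-treated control cultures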; conditions: S. cerevisiae rad14 strain growth inhibition, stronger effect = higher value
Summary of the method: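 A mutant yeast strain defective in DNA damage repair is treated with compound; inhibition of its growth is scored against untreated, vehicle-exposed cultures.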

[3] = NCI Yeast Anticancer Drug Screen. Data for the sgs1 mgt1 strain (AID 161);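 further: 0% = growth of cultures given vehicle only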; conditions: S. cerevisiae sgs1 mgt1 strain, stronger effect = higher value
Summary of the method: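 Genetically altered yeast, compound exposure, growth inhibition relative to vehicle.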

[4] = NCI Yeast Anticancer Drug Screen. Data for the CLN2oe strain (AID 163);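 further: 0% = growth of vehicle-only control cultures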; conditions: S. cerevisiae CLN2oe strain, stronger effect = higher value
Summary of the method: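 Read-out: yeast growth inhibition, expressed relative to vehicle-only controls. The strain bears an engineered cell-cycle alteration.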

[5] = NCI Yeast Anticancer Drug Screen. Data for the cln2 rad14 strain (AID 165);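 further: 0% = growth equal to vehicle treated cultures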; conditions: S. cerevisiae cln2 rad14 strain, stronger effect = higher value
Summary of the method: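 cln2 rad14 yeast strain; compound exposure; growth inhibition read vs vehicle controls.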

[6] = NCI Yeast Anticancer Drug Screen. Data for the bub3 strain (AID 167); conditions: S. cerevisiae bub3 mutant strain, stronger effect = higher value
Summary of the method: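 Steps: expose the mutant yeast strain to compound; grow alongside vehicle-treated cultures; measure growth; express inhibition against the vehicle cultures.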

[7] = NCI Yeast Anticancer Drug Screen. Data for the wt2 strain (AID 169);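 further: 0% = growth of vehicle-treated yeast cultures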; conditions: S. cerevisiae wt2 strain growth inhibition, stronger effect = higher value
Summary of the method: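 Read-out: growth inhibition versus vehicle-treated control cultures after compound exposure of the yeast strain.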

[8] = NCI Yeast Anticancer Drug Screen. Data for the mlh1 strain (AID 171);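 further: 0% = growth of vehicle-treated control cultures of the same strain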; conditions: S. cerevisiae mlh1 strain growth inhibition, stronger effect = higher value
Summary of the method: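 Read-out: growth inhibition versus vehicle controls. Strain: engineered yeast with a defined DNA repair or cell cycle defect, compound-treated.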

[9] = NCI Yeast Anticancer Drug Screen. Data for the sgs1 strain (AID 173);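 further: 0% = growth of vehicle-only control cultures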; conditions: S. cerevisiae sgs1 mutant, stronger effect = higher value
Summary of the method: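 Read-out: yeast growth inhibition relative to vehicle controls, following compound exposure of a strain with a defined DNA repair/cell cycle alteration.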

[10] = NCI Yeast Anticancer Drug Screen. Data for the mlh1 rad18 strain (AID 175); conditions: S. cerevisiae mlh1 rad18 strain growth inhibition, stronger effect = higher value
Summary of the method: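 Yeast w/ defined DNA-repair lesions; compound exposure; growth vs vehicle controls → % inhibition.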

[11] = NCI Yeast Anticancer Drug Screen. Data for the rad18 strain (AID 177); conditions: S. cerevisiae rad18 mutant growth inhibition, stronger effect = higher value
Summary of the method: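 Readout: growth inhibition vs vehicle controls. Cells: genetically altered yeast strain, DNA repair defect.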

[12] = NCI Yeast Anticancer Drug Screen. Data for the rad52 strain (AID 147);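 further: 0% = growth of vehicle-treated control cultures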; conditions: S. cerevisiae rad52 mutant growth inhibition, stronger effect = higher value
Summary of the method: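 Read-out: growth inhibition versus vehicle-treated controls. Cells were a DNA repair-deficient yeast strain treated with compounds.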

[13] = NCI Yeast Anticancer Drug Screen. Data for the wt1 strain (AID 149);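 further: 0% = growth of vehicle-treated wt1 cultures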; conditions: S. cerevisiae wt1 strain (SPY 50644) growth inhibition, stronger effect = higher value
Summary of the method: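 Compounds are added to wt1 yeast cultures. Growth is then measured. Inhibition is expressed relative to vehicle-treated controls.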

[14] = NCI Yeast Anticancer Drug Screen. Data for the rad50EPP+ strain (AID 151);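 further: 0% = growth of vehicle-treated control cultures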; conditions: S. cerevisiae rad50 mutant strain, stronger effect = higher value
Summary of the method: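 Growth inhibition read against vehicle controls in rad50EPP+ yeast, a strain altered in DNA damage repair, after compound exposure.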

[15] = NCI Yeast Anticancer Drug Screen. Data for the mgt1 strain (AID 153); conditions: S. cerevisiae mgt1 mutant growth inhibition, stronger effect = higher value
Summary of the method: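 mgt1 yeast grown with test compound; read-out is growth inhibition versus vehicle-treated cultures.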

[16] = NCI Yeast Anticancer Drug Screen. Data for the rad50 strain (AID 155);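 further: 0% = growth of vehicle-only cultures of the same strain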; conditions: S. cerevisiae rad50 strain growth inhibition, stronger effect = higher value
Summary of the method: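 Inhibition values express reduced yeast growth in compound-treated cultures relative to vehicle-treated controls.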

[17] = at 5.0 µM (retest, dose inferred, filed as 0.5)
[18] = at 50.0 µM (retest, dose inferred, filed as 5.0)

Measured: growth inhibition

Cc1c(C2=C(Br)C(=O)N(C)C2=O)c(=O)n(C)c(=O)n1C
active: [1]; at 100.0 µM 94% | [2]; at 100.0 µM 91% | [6]; at 100.0 µM 91% | [7]; at 100.0 µM 95% | [8]; at 100.0 µM 97% | [9]; at 100.0 µM 94% | [10]; [18] 84% | [10]; at 50.0 µM 91.7% | [11]; at 11.0 µM 75% | [11]; at 33.0 µM 88% | [11]; at 100.0 µM 96%
inactive: [1]; [17] -3% | [1]; at 11.0 µM 26% | [1]; at 33.0 µM 45% | [1]; [18] 20% | [1]; at 50.0 µM 56.1% | [2]; at 1.2 µM 5% | [2]; at 3.7 µM 13% | [2]; at 11.0 µM 28% | [2]; at 33.0 µM 47% | [3]; [17] 0% | [3]; [18] 5% | [3]; at 50.0 µM 58.6% | [4]; at 1.2 µM -2% | [4]; at 3.7 µM 0% | [4]; at 11.0 µM 1% | [4]; at 33.0 µM 10% | [4]; at 100.0 µM 44% | [5]; [17] 20% | [5]; [18] -14% | [5]; at 50.0 µM 3.95% | [6]; at 1.2 µM 1% | [6]; at 3.7 µM 4% | [6]; [17] 6% | [6]; at 11.0 µM 18% | [6]; at 33.0 µM 47% | [6]; [18] 57% | [6]; at 50.0 µM 28.1% | [7]; at 1.2 µM 0% | [7]; at 3.7 µM 3% | [7]; at 11.0 µM 11% | [7]; at 33.0 µM 39% | [8]; at 1.2 µM 0% | [8]; at 3.7 µM 3% | [8]; at 11.0 µM 13% | [8]; at 33.0 µM 48% | [9]; at 1.2 µM 2% | [9]; at 3.7 µM 11% | [9]; at 11.0 µM 22% | [9]; at 33.0 µM 60% | [10]; [17] 4% | [11]; at 1.2 µM 17% | [11]; at 3.7 µM 46%

S=c1[nH]nc(Nc2ccc(Cl)cc2)s1
inactive: [12]; at 1.2 µM -6% | [12]; at 3.7 µM -9% | [12]; at 11.0 µM 1% | [13]; at 1.2 µM 1% | [13]; at 3.7 µM 4% | [13]; at 11.0 µM 6% | [13]; at 33.0 µM 36% | [14]; at 1.2 µM -2% | [14]; at 3.7 µM -10% | [14]; at 11.0 µM 13% | [14]; at 33.0 µM 27% | [14]; at 100.0 µM 23% | [15]; at 1.2 µM -1% | [15]; at 3.7 µM -7% | [15]; at 11.0 µM -2% | [15]; at 33.0 µM -8% | [15]; at 100.0 µM 19% | [16]; at 1.2 µM -7% | [16]; at 3.7 µM -13% | [16]; [17] -150% | [16]; at 11.0 µM -10% | [16]; at 33.0 µM -17% | [16]; [18] 32% | [16]; at 100.0 µM 42% | [1]; at 1.2 µM -1% | [1]; at 3.7 µM -1% | [1]; [17] -49% | [1]; at 11.0 µM -6% | [1]; at 33.0 µM 3% | [2]; at 1.2 µM -3% | [2]; at 3.7 µM 1% | [2]; at 11.0 µM 0% | [2]; at 33.0 µM 46% | [3]; [17] -61% | [4]; at 1.2 µM -7% | [4]; at 3.7 µM -7% | [4]; at 11.0 µM -13% | [4]; at 33.0 µM -11% | [5]; [17] -55% | [6]; at 1.2 µM -3% | [6]; at 3.7 µM -1% | [6]; [17] -67% | [6]; at 11.0 µM -7% | [6]; at 33.0 µM -10% | [6]; [18] 38% | [6]; at 100.0 µM 9% | [7]; at 1.2 µM 1% | [7]; at 3.7 µM 9% | [7]; at 11.0 µM 8% | [8]; at 1.2 µM -7% | [8]; at 3.7 µM -2% | [8]; at 11.0 µM -4% | [8]; at 33.0 µM 8% | [8]; at 100.0 µM 61% | [9]; at 1.2 µM -14% | [9]; at 3.7 µM -7% | [9]; at 11.0 µM 2% | [9]; at 33.0 µM 37% | [10]; [17] -149% | [10]; [18] 19% | [11]; at 1.2 µM -3% | [11]; at 3.7 µM 2% | [11]; at 11.0 µM -4% | [11]; at 33.0 µM 38%
active: [12]; at 33.0 µM 70% | [12]; at 100.0 µM 96% | [13]; at 100.0 µM 89% | [16]; at 50.0 µM 92.8% | [1]; [18] 93% | [1]; at 50.0 µM 91.8% | [1]; at 100.0 µM 91% | [2]; at 100.0 µM 96% | [3]; [18] 86% | [3]; at 50.0 µM 89% | [4]; at 100.0 µM 73% | [5]; [18] 83% | [5]; at 50.0 µM 90.5% | [6]; at 50.0 µM 88.8% | [7]; at 33.0 µM 82% | [7]; at 100.0 µM 98% | [9]; at 100.0 µM 91% | [10]; at 50.0 µM 92.6% | [11]; at 100.0 µM 94%
